In ChEMBL document CHEMBL1157539, “Thousands of chemical starting points for antimalarial lead identification” (Nature, 2010):

Key:
Assay type in all cases: functional
[1] = test system: Plasmodium falciparum; assay: GSK_TCMDC: Inhibition of Plasmodium falciparum 3D7 in whole red blood cells, using parasite LDH activity as an index of growth. Test compounds present at 2uM
[2] = test system: Plasmodium falciparum; assay: GSK_TCMDC: Inhibition of Plasmodium falciparum Dd2 in whole red blood cells, using parasite LDH activity as an index of growth. Test compounds present at 2uM
[3] = test system: HepG2; assay: GSK_TCMDC: Percent inhibition of human HepG2 cell line. Test compounds present at 10uM.

SMILES	Inhibition [1]	Inhibition [2]	Inhibition [3]
CC(C)Cc1cn(-c2nc(C(=N)N)cs2)c2cc(Cl)ccc12	100%	98%	98%
CCC(Nc1noc(-c2c(-c3ccccc3)noc2C)n1)c1ccccc1 (stereo unspecified)	99%	85%	4%
CCCc1ccc(Nc2nc(C)cc(N(CC)CCCN3CCCCC3)n2)cc1.O=C(O)C(F)(F)F	100%	95%	48%
CC1CCc2sc(-c3nnc(SC(C)C(=O)N4CCCC4)o3)cc2C1 (stereo unspecified)	93%	94%	1%
COc1cccc(CCc2cccc(CNC(C)=O)c2)c1	88%	0%	2%
CC(CCc1ccccc1)NCC(O)c1ccc2c3c(cccc13)S(=O)(=O)N2C.Cl (stereo unspecified)	99%	99%	16%
Cc1ccc(C)c2sc(N3CCN(C(=O)c4ccc([N+](=O)[O-])o4)CC3)nc12	96%	89%	0%
N#Cc1ccc(NC(=O)N2CCCN(CCCCCNC(=O)/C=C/c3ccc(Cl)c(Cl)c3)CC2)cc1	100%	4%	32%
CC(=O)c1ccc(NC(=O)C2c3ccccc3C(=O)N(CC(C)C)C2c2cccs2)cc1 (stereo unspecified)	99%	51%	13%
CCOC(=O)c1cn(CC)c2cc(N3CCCCCC3)c(F)cc2c1=O	94%	89%	0%
Nc1nc(N)c2c(ccc3c2ccn3CCCC(F)(F)F)n1	97%	34%	66%
CN1CCC(C(=O)Nc2ccc(-c3ccc(-c4nc5ccccc5[nH]4)cc3)cc2)CC1	100%	94%	28%
